28 compounds from PubChem BioAssay (NCATS) can be followed below.

Structures are written as SMILES. Values joined by “and” are separate entries in the source; they are usually repeats but may differ in a detail not shown here. Equal entries are not always repeated. Inconclusive results are not listed. Unmarked numbers belong to inactive results. Active and inactive are the calls of the source. Calls follow the shape of the dose curve; as a rule, active = well fitted curve in the direction sought with a large enough effect; inconclusive = small, poorly fitted or top-dose-only effect, or another doubt; inactive = no such curve, though single readings can be large; an effect the other way counts as inactive or inconclusive.

Assay [1] is described as follows: qHTS Assay for Identifying Gametocytocidal Compounds (AID 743244).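 As to max response: actives lower the fluorescent signal which means gametocytes are killed.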 The following applies: P. falciparum 3D7 stage III-V gametocytes, alamarBlue, 72 h; max response: active compounds read low. In outline:
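Viability read-out was resazurin reduction (alamarBlue, 24 h) measured at Ex 525/Em 598 nm. Beforehand, late-stage (III-V) 3D7 P. falciparum gametocytes at 20,000 cells/well were incubated with compound 72 h at 37C under 5% CO2.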

Assay [2] is described as follows: qHTS assay to identify small molecule inhibitors of chordoma cells - UCH-1 (AID 1259355). Also: nearly all actives have a fitted effect of over 55% in size. As to Potency: series mostly up to about 46 µM. The procedure, abridged:
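800 cells/well, overnight attach; compounds pinned at 15 concs, then auranofin/camptothecin/doxorubicin/rubitecan/topotecan combo added; 48hr 37 C, 5% CO2; CellTiter-Glo, 30min RT, luminescence.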
In general terms: Quantitative high-throughput screening tests each substance at several concentrations.
% is scaled to controls: 0 for no effect and ±100 for the full control effect; potency is read from the fitted curve at half-maximal effect.

In the case of `C[C@]12C[C@H]3S[C@H]3C[C@@H]1CC[C@@H]1[C@@H]2CC[C@]2(C)[C@@H](O)CC[C@@H]12`, the max response in assay [1] was 1.49%. The Potency entry in assay [2] was “inactive”.

As to `CC(N)Cc1ccc(O)cc1` (stereo unspecified), the max response in assay [1] is 1.03%. Moreover, the Potency entry in assay [2] is “inactive”.

For the compound `c1cc2c(c(NC3=NCCN3)c1)CCCC2`, the max response in assay [1] was -7.43%. The Potency entry in assay [2] is “inactive”.

On to `C=CCC1(C(C)CCC)C(=O)N=C(S)NC1=O` (stereo unspecified), for which, in assay [1], the max response is -3.05%. Besides, in assay [2], the Potency entry is “inactive”.

With `CC(C)CCC(=O)O[C@H]1CC[C@H]2[C@@H]3CCC4=CC(=O)CC[C@]4(C)[C@H]3CC[C@]12C`, in assay [1], the max response is 13.7%. In addition, the Potency entry in assay [2] is “inactive”.

As to `CC(=O)O[C@H]1C[C@H](O[C@H]2[C@@H](O)C[C@H](O[C@H]3[C@@H](O)C[C@H](O[C@H]4CC[C@@]5(C)[C@H](CC[C@@H]6[C@@H]5C[C@@H](O)[C@]5(C)[C@@H](C7=CC(=O)OC7)CC[C@]65O)C4)O[C@@H]3C)O[C@@H]2C)O[C@H](C)[C@H]1O[C@@H]1O[C@H](CO)[C@@H](O)[C@H](O)[C@H]1O`, the max response in assay [1] is -19.5%. For the same compound, the Potency in assay [2] was 0.251 µM (active).

For `C[C@]12CC[C@H]3[C@@H](CCC4=C(O)C(=O)CC[C@@H]43)[C@@H]1CC[C@@H]2OC(=O)CCC1CCCC1`, the max response in assay [1] was -3.51%. The Potency result in assay [2] is “inactive”.

With `C=CC[C@]1(O)CC[C@H]2[C@@H]3CCC4=CCCC[C@@H]4[C@H]3CC[C@@]21C`, the max response in assay [1] is 15.3%. Moreover, the Potency result in assay [2] was “inactive”.

Turning to `NCC[C@H](O)C(=O)N[C@@H]1C[C@H](N)[C@@H](O[C@H]2O[C@H](CN)[C@@H](O)[C@H](O)[C@H]2N)[C@H](O[C@@H]2O[C@H](CO)[C@@H](O)[C@H]2O)[C@H]1O`, the max response in assay [1] is 16.1%. Also, the Potency result in assay [2] was “inactive”.

Regarding `CNc1ccc(C(=O)CC(O)CCC(C)C2OC(=O)CC(O)CC(=O)CC(O)CC(O)CC(O)CC(O)CC3(O)CC(O)C(C(=O)OC)C(CC(O[C@@H]4O[C@H](C)[C@@H](O)[C@H](N)[C@@H]4O)/C=C/C=C/C=C/C=C/C=C/C=C/C=C/C2C)O3)cc1` (stereo partly specified), the max response in assay [1] is 22.8%. Also, the Potency entry in assay [2] was “inactive”.

In the case of `[H+].[H+].[Hg+2].[O-]B([O-])[O-].[c-]1ccccc1`, the results for the Potency in assay [1] and in assay [2] were 3.55 µM (active) and 8.91 µM (active), respectively.

For `CCON=O`, the max response in assay [1] was -5.54%. Also, in assay [2], the Potency entry is “inactive”.

Turning to `C[C@@H](CO)NC(=O)[C@@H]1C=C2c3cccc4[nH]cc(c34)C[C@H]2N(C)C1`, the max response in assay [1] is -6.08%. Also, the Potency result in assay [2] was “inactive”.

Take `CCC1(c2ccccc2)C(=O)NC(=O)N(C(=O)c2ccccc2)C1=O` (stereo unspecified): the max response in assay [1] is -4.65%. Also, the Potency result in assay [2] is “inactive”.

For the compound `COc1ccc2c3c1O[C@H]1C(=O)CC[C@H]4[C@@H](C2)N(C)CC[C@]314`, in assay [1], the max response is 13%. In addition, the Potency result in assay [2] is “inactive”.

With `CN(C)CCCCCCN(C)C` (tested in a mixture with another compound), the max response in assay [1] is 14.8%. Further, the Potency entry in assay [2] was “inactive”.

As to `CN(C)[C@H](Cc1ccccc1)c1ccccc1`, in assay [1], the max response is -4.16%. For the same compound, the Potency result in assay [2] was “inactive”.

Consider `[2H]C([2H])([2H])[C@H](N)Cc1ccccc1`, for which the max response in assay [1] is 14.3%. Moreover, the Potency result in assay [2] is “inactive”.

On to `CNC(C)C(O)c1ccc(O)cc1` (stereo unspecified), for which the max response in assay [1] was -4.84% and 8.32%. Besides, the Potency entry in assay [2] was “inactive”.

Regarding `CN1CCCC(=C(c2cccs2)c2cccs2)C1`, in assay [1], the max response is -3.64%. For the same compound, in assay [2], the Potency entry was “inactive”.

In the case of `CNC1(c2ccccc2Cl)CCCCC1=O` (stereo unspecified), the max response in assay [1] is 16% and -7.76%. In addition, the Potency entry in assay [2] was “inactive”.

As for `Cc1ccccc1-n1c(C)nc2ccccc2c1=O`, in assay [1], the max response was 5.64% and -12.4%. Further, in assay [2], the Potency entry was “inactive”.

Turning to `Clc1ccc(C2(Cn3cncn3)OCCO2)c(Cl)c1`, the max response in assay [1] was -2.25%. The Potency result in assay [2] was “inactive”.

In the case of `C[N+]1([O-])[C@@H]2CC[C@H]1CC(OC(=O)C(CO)c1ccccc1)C2` (stereo partly specified), the max response in assay [1] was 6.16% and -9.54%. For the same compound, in assay [2], the Potency entry is “inactive”.

In the case of `C[C@]12CCC(=O)C=C1C=C[C@@H]1[C@@H]2CC[C@@]2(C)[C@H]1CC[C@@]2(O)CCC(=O)O`, in assay [1], the max response is 16.5%. The Potency entry in assay [2] was “inactive”.

With `C[C@]12CC[C@H]3[C@@H](CCC4=C(Cl)C(=O)CC[C@@]43C)[C@@H]1CC[C@@H]2O`, in assay [1], the max response was -5.5%. Moreover, the Potency entry in assay [2] was “inactive”.

Turning to `CN1C2CCC1CC(OC(c1ccccc1)c1ccc(Cl)cc1)C2` (stereo unspecified), the Potency in assay [1] was 17.8 µM (active). Besides, the Potency result in assay [2] was “inactive”.

Regarding `C[C@]12CC[C@H](O)C[C@H]1CC[C@@H]1[C@@H]2CC[C@]2(C)[C@@H](c3ccc(=O)oc3)C[C@H]3O[C@]132`, in assay [1], the max response is 10.6%. Further, the Potency in assay [2] is 6.31 µM [with auranofin plus four topoisomerase inhibitors] (active).
